One may read the inhibition as the drop in the measured response relative to a control, in per cent.

The campaign covered roughly 96,000 compounds. About 19,000 (20%) were called active.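 Rule for the calls: active = blocking of liver enzyme CYP2C9 beyond about 50% at 5 µM (limit read from the data); inactive = the rest.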 Only a sample is shown.

The target in this experiment is Cytochrome P450 2C9 (Homo sapiens) (UniProt P11712). The experiment is described as follows: blockers of cytochrome P450 2C9 activity – biochemical, luminescence, ADME assay, primary screen (AID 777). To be noted: CYP2C9 Supersomes, luciferin-H conversion, at 5 µM, stronger effect = higher value.
Sequence of Cytochrome P450 2C9 (Homo sapiens) (P11712 whole entry, looked up): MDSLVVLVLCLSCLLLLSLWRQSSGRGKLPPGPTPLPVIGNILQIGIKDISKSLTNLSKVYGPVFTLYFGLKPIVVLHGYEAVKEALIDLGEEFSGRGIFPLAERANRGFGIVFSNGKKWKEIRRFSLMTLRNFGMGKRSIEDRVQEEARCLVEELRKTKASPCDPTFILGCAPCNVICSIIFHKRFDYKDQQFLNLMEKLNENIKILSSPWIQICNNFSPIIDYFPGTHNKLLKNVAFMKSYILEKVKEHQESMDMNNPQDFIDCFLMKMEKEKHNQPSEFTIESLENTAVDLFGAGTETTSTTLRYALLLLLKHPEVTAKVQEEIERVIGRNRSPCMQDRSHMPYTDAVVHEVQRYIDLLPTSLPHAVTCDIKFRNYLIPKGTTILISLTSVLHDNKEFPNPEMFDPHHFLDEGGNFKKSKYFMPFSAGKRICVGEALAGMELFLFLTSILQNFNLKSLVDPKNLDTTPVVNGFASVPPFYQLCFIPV
Turning to `COc1ccc(CNC(=O)CCn2cccc2)cc1`, the inhibition is 20.4% (inactive). `Cc1ccc(C(=O)c2c(NC(=O)c3ccncc3)sc3c2CCCC3)cc1`: the inhibition is 67.8% (active). In the case of `Cc1cc(N2CCN(S(=O)(=O)c3ccc(C)c(C)c3)CC2)c2ccccc2n1`, the inhibition is 89.9% (active). The same measure for `Cc1ccc(CNC(=O)CN2CCN(Cc3ccc(Cl)cc3)C2=O)cc1`: 17.5% (inactive).

As for `CCN(CC(=O)NC1CCS(=O)(=O)C1)c1nc(-c2cccnc2)nc2ccccc12` (centres undefined), the inhibition is 3.9% (inactive). For `COc1cccc(C2/C(=C(/O)c3ccncc3)C(=O)C(=O)N2CCCN(C)C)c1` (centres undefined), the inhibition is -17.5% (inactive). Take `CSC1=NCCN1C(=O)c1ccc(S(=O)(=O)N2CCOCC2)cc1`: the inhibition was 0.8% (inactive). For the compound `CC(C)NC(=O)CSc1nnc(COc2ccccc2Cl)o1`, the inhibition was -39.2% (inactive). The same measure for `Cc1c(CCO)c(=O)n(-c2ccccc2)n1S(=O)(=O)c1ccc(F)cc1`: 37.6% (inactive); for `CCc1ccccc1NC(=O)/C(=C/c1ccccc1)c1ccccc1`: 16.4% (inactive); for `CC(=NC1CCN(Cc2ccccc2)CC1)c1c(O)[nH]c(=O)[nH]c1=O`: -1.3% (inactive). On to `CCOC(=O)C1CN(S(=O)(=O)c2ccc(F)cc2)C1`, for which the inhibition is 8.2% (inactive). Regarding `Cc1ccc(-n2ncc3c(=O)[nH]cnc32)c(C)c1`, the inhibition was 2.5% (inactive).

As to `CC(NCCO)C(=O)C12CC3CC(CC(C3)C1)C2` (centres undefined), the inhibition is -0.7% (inactive). As to `CNS(=O)(=O)c1cnccc1N1CCN(c2cccc(C)c2)CC1`, the inhibition is 57.7% (active).

As to `O=C(c1ccc(Cl)c(Cl)c1)N1CCCC1`, the inhibition is 7% (inactive).

Take `CCOC(=O)c1c(C(C#N)C#N)cc(C)nc1C`: the inhibition was 41.1% (inactive). Regarding `O=C(NCCc1ccccc1)c1ccc(NC2=NC3CS(=O)(=O)CC3S2)cc1` (centres undefined), the inhibition was 0.2% (inactive).

On to `COC(=O)CNS(=O)(=O)c1ccc(OC)cc1`, for which the inhibition is -0.5% (inactive).

Regarding `CCn1c(SCC(=O)Nc2nccs2)nnc1-c1ccncc1`, the inhibition was 28% (inactive). Take `Cc1ccoc1C(=O)Nc1cccc(Oc2ccccc2)c1`: the inhibition was 34% (inactive). On to `Cn1c(SCc2c(F)cccc2Cl)nnc1-c1cnccn1`, for which the inhibition is -6% (inactive). As to `CC1CCCCC1NC(=O)C1CCCN1S(=O)(=O)c1cccc2nsnc12` (centres undefined), the inhibition is 21.2% (inactive). As to `Cc1csc(=NC(=O)c2ccccc2)n1CCO`, the inhibition is 32.3% (inactive).

`COc1cccc(OCc2cc(/C=N/NC(=O)c3nc(Cl)c(Cl)c(N)c3Cl)ccc2OC)c1`: the inhibition was 84% (active). For the compound `COC(=O)c1cc(C(=O)OC)cc(N2C(=O)CC(N3CCN(c4ccccc4)CC3)C2=O)c1` (centres undefined), the inhibition was 49% (inactive).

As for `CCC(=O)c1c[nH]c(C(=O)NCC2CCCO2)c1` (centres undefined), the inhibition was -7% (inactive). Regarding `O=c1ccn(Cc2ccccc2Cl)cc1`, the inhibition was -5.8% (inactive). Take `Cc1ccc(-c2nnc(C)c(N3CC(C)OC(C)C3)n2)cc1` (centres undefined): the inhibition was 17.3% (inactive). Consider `CC1(C)NC(=O)N(CCCCSc2ccc(Cl)cc2)C1=O`, for which the inhibition was 85.8% (active).

Regarding `CCn1ncc(C2=NOC(C(=O)Nc3ccccc3C(=O)OC)C2)c1C` (centres undefined), the inhibition was -34.3% (inactive). Next, `Cc1c(C)c2cc3c4c(oc3c(C)c2oc1=O)CCCC4`: 9.6% (inactive); `CN(CCC#N)c1ncnc2scc(-c3ccccc3)c12`: 19.4% (inactive).

As for `O=C(Cn1nc(C(F)(F)F)c2c1CCC2)NCc1ccc(F)cc1`, the inhibition was -216% (inactive). With `COc1ccccc1N1CCN(C(=O)Cn2nnc(-c3cccs3)n2)CC1`, the inhibition is 47.2% (inactive). The same measure for `O=C(CN1CCN(c2nc(-c3ccccc3)cs2)CC1)NCc1ccc2c(c1)OCO2`: 91.4% (active); for `Cn1nnc2cc(C(=O)NCCC3=CCCCC3)ccc21`: -22.1% (inactive).

On to `Cc1c(CCO)c(=O)[nH]n1C(=O)c1c(F)cccc1F`, for which the inhibition is -4.2% (inactive). With `Cc1cccc(N2CCN(S(=O)(=O)c3ccc4[nH]c(=O)c(=O)[nH]c4c3)CC2C)c1` (centres undefined), the inhibition is 52.5% (active).

On to `Cn1c(CCN2CCCCCC2)nc2cc(NC(=O)Nc3ccccc3)ccc21`, for which the inhibition was -0.2% (inactive).

As for `O=C(O)CCCC(=O)Nc1ccccc1-n1ccnc1`, the inhibition was 0.8% (inactive).

Regarding `CCOC(=O)C1CCCN(C(=O)c2ccc(CS(=O)(=O)c3ccc(Br)cc3)o2)C1` (centres undefined), the inhibition was 49.8% (inactive). Consider `Cc1cc2cc(CNC(=O)c3cccs3)ccc2[nH]1`, for which the inhibition was 60.2% (active).

Regarding `Cc1cc(C(=O)OCC(=O)c2c(N)n(C)c(=O)n(C)c2=O)c(C)o1`, the inhibition was 15.9% (inactive). As to `Cc1cccc(Cn2c(N3CCN(c4ccccc4)CC3)nc3c2c(=O)n(C)c(=O)n3C)c1`, the inhibition is 66.1% (active).

Turning to `c1ccc2c(-c3nn4nnnc4c4ccccc34)cccc2c1`, the inhibition was 13.8% (inactive). As to `CCOc1ccc(S(=O)(=O)N(CC(=O)O)c2ccccc2)cc1`, the inhibition was 17.7% (inactive).

On to `O=C(NCCC1=CCCCC1)C1CCN(Cc2cnn(-c3ccccc3)c2-n2cccc2)CC1`, for which the inhibition is 48.5% (inactive).

Turning to `COc1cc(OC)nc(NC(=O)CCl)n1`, the inhibition was -14.2% (inactive). Next, `Cc1ccc(-c2ccc(=O)n(CC(=O)NCCCN3CCCCC3)n2)cc1`: 14% (inactive); `COc1cccc(NC(=O)C(C)Oc2ccccc2)c1` (centres undefined): 56.1% (active); `COC(=O)/C(=C\Nc1ccccc1)NC(=O)c1ccc(Cl)cc1Cl`: 33.9% (inactive). `Cc1nc2cc(NC(=O)NCc3ccccc3)ccc2o1`: the inhibition is -5.6% (inactive). For `CCCCNC(=O)OC(C)CNC(=O)OC` (centres undefined), the inhibition is -7.6% (inactive). Next, `COC(=O)c1ccc(S(=O)(=O)c2ccc(C(=O)OC)s2)s1`: 49.3% (inactive); `CC(C)N(C(=O)COC(=O)c1ccccc1C(=O)N1CCN(c2ccc(F)cc2)CC1)C(C)C`: 39.5% (inactive); `N=C(N)SCc1cccc2ccccc12`: -24.4% (inactive). With `O=C(Cn1cc(C(=O)c2cccs2)c2ccccc21)NCc1cccs1`, the inhibition is 93.7% (active).

`O=S(=O)(Nc1ccccc1N1CCOCC1)c1ccc(Cl)s1`: the inhibition was 10.6% (inactive). Next, `Cc1ccc(F)c(NC(=O)CCc2ccccc2)c1`: -15.7% (inactive). For `Cc1c(Br)c([N+](=O)[O-])nn1C(C)C(=O)Nc1nccs1` (centres undefined), the inhibition was 73.2% (active). For the compound `CCCc1nc(-c2ccccc2O)n(-c2ccccc2)n1`, the inhibition was -16.7% (inactive). In the case of `COc1ccc(C(=O)Nc2c(N)nc(SCC(=O)N3CCC(C)CC3)[nH]c2=O)cc1OC`, the inhibition was -5.6% (inactive). As for `Cc1[nH]n(-c2ccccc2)c(=O)c1CCOC(=O)c1ccc(C(F)(F)F)cc1`, the inhibition was -11.8% (inactive).

The record behind these values is PubChem BioAssay AID777 (Sanford-Burnham Center for Chemical Genomics, 2007).
